# Screen size: about 5,500 compounds; about 2,000 (36%) were called active. Not shown: some 18% with an inconclusive outcome. No stated cut-off is given here; in the data, active means normalized growth mostly below about 0.91 (no sharp cut-off); inconclusive means no clear call, values can overlap the other calls; inactive means mostly above about 0.92. This is one part of the list.
# Assay: chemical genetic growth profiling, strain panel (AID 1159580);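 further: tested at 20 µM; growth read once vehicle control cultures reached saturation at 30 °C; 1 = growth at the plate median or of vehicle wells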
# Conditions: S. cerevisiae deletion strains, growth OD
# [1] = locus YHR030C, strain SLT2, stronger effect = lower value
# [2] = locus YHR079C, strain IRE1, stronger effect = lower value
# [3] = locus YJL095W, strain BCK1, stronger effect = lower value
# [4] = locus YJR066W, strain TOR1, stronger effect = lower value
# [5] = locus YLR113W, strain HOG1, stronger effect = lower value
# [6] = locus YNL183C, strain NPR1, stronger effect = lower value
# [7] = locus YOR231W, strain MKK1, stronger effect = lower value
# [8] = locus YPL256C, strain CLN2, stronger effect = lower value
smiles,measurement,setting,value
CN1CCCC(n2nc(Cc3ccc(Cl)cc3)c3ccccc3c2=O)CC1 (stereo not drawn),normalized growth,"locus YAL021C, strain ccr4, stronger effect = lower value",1.01 (inactive)
same,normalized growth,"locus YAL026C, strain drs2, stronger effect = lower value",1 (inactive)
same,normalized growth,"locus YAL030W, strain snc1, stronger effect = lower value",0.999 (inactive)
same,normalized growth,"locus YBL061C, strain skt5, stronger effect = lower value",1 (inactive)
same,normalized growth,"locus YBR009C, strain hhf1, stronger effect = lower value",0.93 (inactive)
same,normalized growth,"locus YBR023C, strain chs3, stronger effect = lower value",1.02 (inactive)
same,normalized growth,"locus YBR171W, strain sec66, stronger effect = lower value",0.989 (inactive)
same,normalized growth,"locus YBR231C, strain swc5, stronger effect = lower value",0.984 (inactive)
same,normalized growth,"locus YBR279W, strain paf1, stronger effect = lower value",1.02 (inactive)
same,normalized growth,"locus YCL011C, strain gbp2, stronger effect = lower value",0.989 (inactive)
same,normalized growth,"locus YCL016C, strain dcc1, stronger effect = lower value",1.04 (inactive)
same,normalized growth,"locus YCL061C, strain MRC1, stronger effect = lower value",0.968 (inactive)
same,normalized growth,"locus YCL069W, strain vba3, stronger effect = lower value",0.988 (inactive)
same,normalized growth,"locus YCR088W, strain abp1, stronger effect = lower value",0.991 (inactive)
same,normalized growth,"locus YDL005C, strain med2, stronger effect = lower value",0.999 (inactive)
same,normalized growth,"locus YDL040C, strain nat1, stronger effect = lower value",1 (inactive)
same,normalized growth,"locus YDR001C, strain nth1, stronger effect = lower value",1 (inactive)
same,normalized growth,"locus YDR069C, strain doa4, stronger effect = lower value",0.996 (inactive)
same,normalized growth,"locus YDR137W, strain rgp1, stronger effect = lower value",1.25 [resistant] (active)
same,normalized growth,"locus YDR159W, strain sac3, stronger effect = lower value",0.912 (inactive)
same,normalized growth,"locus YDR195W, strain ref2",0.972 (inactive)
same,normalized growth,"locus YDR297W, strain sur2, stronger effect = lower value",0.99 (inactive)
same,normalized growth,"locus YDR334W, strain swr1, stronger effect = lower value",0.981 (inactive)
same,normalized growth,"locus YDR335W, strain msn5, stronger effect = lower value",1.01 (inactive)
same,normalized growth,"locus YDR392W, strain spt3, stronger effect = lower value",0.772 (inactive)
same,normalized growth,"locus YEL003W, strain gim4, stronger effect = lower value",0.948 (inactive)
same,normalized growth,"locus YEL037C, strain rad23, stronger effect = lower value",0.992 (inactive)
same,normalized growth,"locus YEL061C, strain CIN8 (second series), stronger effect = lower value",0.983 (inactive)
same,normalized growth,"locus YER015W, strain faa2, stronger effect = lower value",0.966 (inactive)
same,normalized growth,"locus YER016W, strain bim1, stronger effect = lower value",1.03 (inactive)
same,normalized growth,"locus YER111C, strain swi4, stronger effect = lower value",1.01 (inactive)
same,normalized growth,"locus YER155C, strain BEM2 (second series), stronger effect = lower value",0.884 (inactive)
same,normalized growth,"locus YFR010W, strain ubp6, stronger effect = lower value",0.941 (inactive)
same,normalized growth,"locus YGL167C, strain pmr1, stronger effect = lower value",0.982 (inactive)
same,normalized growth,"locus YGL173C, strain kem1, stronger effect = lower value",0.964 (inactive)
same,normalized growth,"locus YGL227W, strain vid30, stronger effect = lower value",1 (inactive)
same,normalized growth,"locus YGL240W, strain doc1, stronger effect = lower value",0.942 (inactive)
same,normalized growth,"locus YGL253W, strain hxk2, stronger effect = lower value",1.02 (inactive)
same,normalized growth,"locus YHR013C, strain ard1, stronger effect = lower value",0.994 (inactive)
same,normalized growth,"locus YHR027C, strain rpn1, stronger effect = lower value",0.944 (inactive)
same,normalized growth,[1],1.03 (inactive)
same,normalized growth,[2],1.02 (inactive)
same,normalized growth,"locus YHR142W, strain chs7, stronger effect = lower value",1.02 (inactive)
same,normalized growth,"locus YJL092W, strain hpr5, stronger effect = lower value",0.981 (inactive)
same,normalized growth,"locus YJL095W, strain BCK1 (second series), stronger effect = lower value",0.996 (inactive)
same,normalized growth,[3],0.979 (inactive)
same,normalized growth,"locus YJL115W, strain asf1, stronger effect = lower value",1.02 (inactive)
same,normalized growth,"locus YJL129C, strain trk1, stronger effect = lower value",1.07 (inactive)
same,normalized growth,"locus YJL154C, strain vps35, stronger effect = lower value",0.992 (inactive)
same,normalized growth,"locus YJL164C, strain tpk1, stronger effect = lower value",0.964 (inactive)
same,normalized growth,"locus YJL166W, strain qcr8, stronger effect = lower value",0.96 (inactive)
same,normalized growth,"locus YJL187C, strain SWE1, stronger effect = lower value",1.01 (inactive)
same,normalized growth,[4],0.99 (inactive)
same,normalized growth,"locus YKL160W, strain elf1, stronger effect = lower value",1.04 (inactive)
same,normalized growth,"locus YKR026C, strain gcn3, stronger effect = lower value",0.995 (inactive)
same,normalized growth,"locus YKR091W, strain srl3, stronger effect = lower value",1 (inactive)
same,normalized growth,"locus YLL001W, strain dnm1, stronger effect = lower value",0.958 (inactive)
same,normalized growth,"locus YLL026W, stronger effect = lower value",1 (inactive)
same,normalized growth,"locus YLL041C, strain sdh2, stronger effect = lower value",0.99 (inactive)
same,normalized growth,"locus YLR027C, strain aat2, stronger effect = lower value",1.01 (inactive)
same,normalized growth,[5],0.975 (inactive)
same,normalized growth,"locus YLR221C, strain rsa3, stronger effect = lower value",0.954 (inactive)
same,normalized growth,"locus YLR258W, strain gsy2, stronger effect = lower value",1.02 (inactive)
same,normalized growth,"locus YLR262C, strain YPT6 (second series), stronger effect = lower value",1.06 (inactive)
same,normalized growth,"locus YLR320W, strain mms22, stronger effect = lower value",0.905 (inactive)
same,normalized growth,"locus YLR342W, strain FKS1, stronger effect = lower value",1 (inactive)
same,normalized growth,"locus YLR357W, strain rsc2, stronger effect = lower value",0.949 (inactive)
same,normalized growth,"locus YLR370C, strain arc18, stronger effect = lower value",1.02 (inactive)
same,normalized growth,"locus YLR384C, strain iki3, stronger effect = lower value",0.996 (inactive)
same,normalized growth,"locus YML120C, strain ndi1, stronger effect = lower value",0.95 (inactive)
same,normalized growth,"locus YMR058W, strain fet3, stronger effect = lower value",0.961 (inactive)
same,normalized growth,"locus YMR125W, strain sto1, stronger effect = lower value",0.983 (inactive)
same,normalized growth,"locus YMR129W, stronger effect = lower value",1 (inactive)
same,normalized growth,"locus YMR205C, strain PFK2, stronger effect = lower value",0.981 (inactive)
same,normalized growth,"locus YMR231W, strain pep5, stronger effect = lower value",1 (inactive)
same,normalized growth,"locus YNL071W, strain lat1, stronger effect = lower value",0.993 (inactive)
same,normalized growth,[6],0.975 (inactive)
same,normalized growth,"locus YNL209W, strain ssb2, stronger effect = lower value",0.993 (inactive)
same,normalized growth,"locus YNL248C, strain rpa49, stronger effect = lower value",1 (inactive)
same,normalized growth,"locus YNL322C, strain KRE1 (second series), stronger effect = lower value",1.01 (inactive)
same,normalized growth,"locus YNR049C, strain mso1, stronger effect = lower value",1 (inactive)
same,normalized growth,"locus YOR001W, strain rrp6, stronger effect = lower value",0.902 (inactive)
same,normalized growth,"locus YOR070C, strain gyp1, stronger effect = lower value",1.01 (inactive)
same,normalized growth,"locus YOR080W, strain dia2, stronger effect = lower value",0.98 (inactive)
same,normalized growth,"locus YOR083W, strain WHI5, stronger effect = lower value",0.966 (inactive)
same,normalized growth,"locus YOR106W, strain vam3, stronger effect = lower value",0.993 (inactive)
same,normalized growth,[7],0.993 (inactive)
same,normalized growth,"locus YOR265W, strain rbl2, stronger effect = lower value",0.998 (inactive)
same,normalized growth,"locus YOR270C, strain vph1, stronger effect = lower value",0.93 (inactive)
same,normalized growth,"locus YOR290C, strain snf2, stronger effect = lower value",1.01 (inactive)
same,normalized growth,"locus YPL051W, strain arl3, stronger effect = lower value",1.05 (inactive)
same,normalized growth,"locus YPL078C, strain atp4, stronger effect = lower value",1.01 (inactive)
same,normalized growth,"locus YPL106C, strain sse1, stronger effect = lower value",1.08 (inactive)
same,normalized growth,"locus YPL240C, strain hsp82, stronger effect = lower value",1 (inactive)
same,normalized growth,[8],1.01 (inactive)
O=C1CCO1,normalized growth,[1],0.984 (inactive)
same,normalized growth,[2],0.99 (inactive)
same,normalized growth,[3],0.999 (inactive)
same,normalized growth,[4],0.946 (inactive)
same,normalized growth,[5],0.942 (inactive)
same,normalized growth,[6],0.951 (inactive)
same,normalized growth,[7],0.996 (inactive)
same,normalized growth,[8],0.992 (inactive)
